Results filed as inconclusive are left out. A structure can be active in one record and inactive in another. Activity calls are given as the source filed them. How the source made its calls, unless noted: active means hit-call score of the fitted dose curve at least 0.9, where 1 is the maximum; inactive means score below 0.9.
How the values were obtained:
CD69, CD69 (gene 969) = test: BSK_LPS_CD69: BioMAP Diversity Plus: LPS Assay for CD69 Biomarker Activity (AID 2284303); conditions: primary human HUVEC with PBMC
Summary of the method: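 CD69 surface levels were read by ELISA after 24 h chemical treatment of an LPS-stimulated HUVEC plus PBMC co-culture; positive-direction fit against DMSO vehicle.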

[1] = IUF_NPC2a_radial_glia_migration_120hr: Leibniz Research Institute for Environmental Medicine (IUF) 120-hour Neural Progenitor Cell Migration Assay for Radial Glia Migration (NPC2a) (AID 2284298)
Summary of the method: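 In this multiplexed test, fetal hNPC spheres migrate radially on poly-D-lysine/laminin in N2 medium (37C, 5% CO2, pH 7.2-7.6) under continuous compound exposure over five days. Migration is scored at 120 h from automated Hoechst nuclear imaging.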

[2] = IUF_NPC2a_radial_glia_migration_72hr: Leibniz Research Institute for Environmental Medicine (IUF) 72-hour Neural Progenitor Cell Migration Assay for Radial Glia Migration (NPC2a) (AID 2284299)
Method: IUF_NPC2-5 is a cell-based, multiplexed assay that uses hNPC, a human primary neural progenitor cells, with measurements taken at 72 or 120 hours after chemical dosing in a 96-well plate. Human neural progenitor cells (hNPC) are generated from human fetal brain cortex at gestational week (GW) 16-19. In the neural progenitor cell migration and differentiation assay (NPC2-5), hNPCs grown as spheres are plated on an extracellular matrix and migrate and differentiate out of the sphere core. The processes radial glia migration, neuronal and oligodendrocyte migration as well as neuronal differentiation, neuronal morphology and oligodendrocyte differentiation are studied using automated phase contrast imaging and automated fluorescence imaging in combination with high content image analysis. In parallel, the cell viability is assessed using an alamar blue viability assay and the cytotoxicity using a lactate dehydrogenase dependent membrane integrity assay.IUF_NPC2a_radial glia_migration_72hr is one of 12 assay components measured from the IUF_NPC2-5 assay. The migration distance of radial glia at 72 hr is assessed in um from the edge of the sphere core to the edge of the migration area based on brightfield images of each well. Therefore, each plate is scanned using a high content imaging device. Images are exported and the migration distance is measured manually in four directions using ImageJ. The mean of four measures per well is used as raw data input.Data from the IUF_NPC2a_radial_glia_migration_72hr component was analyzed at the endpoint IUF_NPC2a_radial_glia_migration_72hr in the positive analysis fitting direction relative to DMSO as the negative control and baseline of activity. Using a type of migration reporter, gain or loss-of-signal activity can be used to understand developmental effects.
(§1) Culture protocol: After the cell expansion period the cells are cultured for up to four weeks in which they are passaged every week as described in 3.6. Between one to three days after passaging spheres at a size of 0.3 mm are picked for the test method. […] Therefore, half of the test condition solution (e.g. solvent control or compound dilution) is replaced by freshly prepared test condition solution.Test Method: Migration distance and cytotoxicity is determined after 72 hours based on brightfield images of each well. […] On the ICC images, migration after 120 hours, neuronal and oligodendrocyte number, neuronal morphology and neuron/oligodendrocyte specific migration is assessed. immunocytochemical staining (ICC) generates an image for each sphere. The plates are scanned using an automated high content imaging device and all nuclei and their positions are determined automatically based on their intensity and size. […]

[3] = IUF_NPC2b_neuronal_migration_120hr: Leibniz Research Institute for Environmental Medicine (IUF) 120-hour Neural Progenitor Cell Migration Assay for Neuron Migration (NPC2b) (AID 2284300)
Summary of the method: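 Neurons identified by TUBB3 immunostaining and Hoechst nuclei; migration distance measured automatically on fixed wells at 120 h, normalized to glia migration. Exposure spanned five days of differentiation in N2 medium, seven test concentrations.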

[4] = IUF_NPC3_neuronal_differentiation_120hr: Leibniz Research Institute for Environmental Medicine (IUF) 120-hour Neuronal Differentiation Assay (NPC3) (AID 2284301)
Summary of the method: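 Value is percent TUBB3-positive neurons among Hoechst-stained nuclei in the migration area, scored by trained CNN after 120 h differentiation. Primary hNPC spheres on poly-D-lysine/laminin, N2 medium, continuous dosing from day 0, half-refeed day 3; DMSO reference.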

[5] = IUF_NPC4_neurite_length_120hr: Leibniz Research Institute for Environmental Medicine (IUF) 120-hour Neuronal Morphology Assay for Neurite Length (NPC4) (AID 2284302)
Summary of the method: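 Neurite length, the mean in um across TUBB3-stained neurons, is derived by skeletonization of high-content images after 120 h differentiation. Compound exposure, 7 concentrations plus solvent control, ran from plating of hNPC spheres on poly-D-lysine/laminin, with medium half-replaced on day 3.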

[6] = IUF_NPC5_oligodendrocyte_differentiation_120hr: Leibniz Research Institute for Environmental Medicine (IUF) 120-hour Oligodendrocyte Differentiation Assay (NPC5) (AID 2284304; active means hit-call score of the fitted dose curve at least 0.9, where 1 is the maximum;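 further: share of O4-positive cells among Hoechst nuclei found by CNN image analysis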)
Method: IUF_NPC2-5 is a cell-based, multiplexed assay that uses hNPC, a human primary neural progenitor cells, with measurements taken at 72 or 120 hours after chemical dosing in a 96-well plate. Human neural progenitor cells (hNPC) are generated from human fetal brain cortex at gestational week (GW) 16-19. In the neural progenitor cell migration and differentiation assay (NPC2-5), hNPCs grown as spheres are plated on an extracellular matrix and migrate and differentiate out of the sphere core. The processes radial glia migration, neuronal and oligodendrocyte migration as well as neuronal differentiation, neuronal morphology and oligodendrocyte differentiation are studied using automated phase contrast imaging and automated fluorescence imaging in combination with high content image analysis. In parallel, the cell viability is assessed using an alamar blue viability assay and the cytotoxicity using a lactate dehydrogenase dependent membrane integrity assay.IUF_NPC5_oligodendrocyte_differentiation_120hr is one of 12 assay components measured from the IUF_NPC2-5 assay. Oligodendrocyte differentiation at 120 hr is determined as the number of all O4-positive cells in percent of the number of Hoechst-positive nuclei in the total neurosphere migration area (see IUF_NPC2a_ glia_migration_120hr) after 120 hr of migration/differentiation. Oligodendrocytes are automatically identified using a convolutional neural network (CNN) that was trained using manually annotated images of differentiated oligodendrocytes.Data from the IUF_NPC5_oligodendrocyte_differentiation_120hr component was analyzed at the endpoint IUF_NPC5_oligodendrocyte_differentiation_120hr in the positive analysis fitting direction relative to DMSO as the negative control and baseline of activity. Using a type of differentiation reporter, loss-of-signal activity can be used to understand developmental effects.
Culture protocol: After the cell expansion period the cells are cultured for up to four weeks in which they are passaged every week as described in 3.6. […]

[7] = IUF_NPC4_neurite_area_120hr: Leibniz Research Institute for Environmental Medicine (IUF) 120-hour Neuronal Morphology Assay for Neurite Area (NPC4) (AID 2284305; active means hit-call score of the fitted dose curve at least 0.9, where 1 is the maximum)
Summary of the method: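 Neurite area (pixels, nuclei excluded) of TUBB3-positive neurons from hNPC spheres differentiating 5 days under continuous exposure at 37 C, 5% CO2. High-content imaging; loss of signal versus DMSO control across 7 concentrations.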

[8] = IUF_NPC2-5_cytotoxicity_72hr: Cytotoxicity Assessment at 72 hours in the Leibniz Research Institute for Environmental Medicine (IUF) Neural Progenitor Cell Migration and Differentiation Assay for Cytotoxicity (NPC2-5) (AID 2284306; active means hit-call score of the fitted dose curve at least 0.9, where 1 is the maximum;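 further: LDH release into supernatant measured by resorufin fluorescence marking membrane damage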)
Summary of the method: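 Membrane-integrity cytotoxicity at 72 h, read as LDH-driven resorufin fluorescence in supernatant. hNPC spheres from fetal cortex differentiate on coated plates in N2 medium, 37C, 5% CO2; seven serial compound concentrations plus solvent control (DMSO ≤0.1%).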

[9] = IUF_NPC2-5_cytotoxicity_120hr: Cytotoxicity Assessment at 120 hours in the Leibniz Research Institute for Environmental Medicine (IUF) Neural Progenitor Cell Migration and Differentiation Assay (NPC2-5) (AID 2284307; active means hit-call score of the fitted dose curve at least 0.9, where 1 is the maximum;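 on AC50: LDH released into supernatant as membrane damage marker via resorufin fluorescence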)
Method: IUF_NPC2-5 is a cell-based, multiplexed assay that uses hNPC, a human primary neural progenitor cells, with measurements taken at 72 or 120 hours after chemical dosing in a 96-well plate. Human neural progenitor cells (hNPC) are generated from human fetal brain cortex at gestational week (GW) 16-19. In the neural progenitor cell migration and differentiation assay (NPC2-5), hNPCs grown as spheres are plated on an extracellular matrix and migrate and differentiate out of the sphere core. The processes radial glia migration, neuronal and oligodendrocyte migration as well as neuronal differentiation, neuronal morphology and oligodendrocyte differentiation are studied using automated phase contrast imaging and automated fluorescence imaging in combination with high content image analysis. In parallel, the cell viability is assessed using an alamar blue viability assay and the cytotoxicity using a lactate dehydrogenase dependent membrane integrity assay.IUF_NPC2-5_cytotoxicity_120hr is one of 12 assay components measured from the IUF_NPC2-5 assay. It is designed to measure cytotoxicity at 120hr due to loss of membrane integrity. LDH measurements are performed from medium supernatants of each well and are based on the reduction of resazurin to resorufin measured as fluorescence signal (relative fluorescence unit) in a multiplate reader. Data from the IUF_NPC2-5_cytotoxicity_120hr component was analyzed at the endpoint IUF_NPC2-5_cytotoxicity_120hr in the positive analysis fitting direction relative to the dynamic range and baseline of activity. Using a type of viability reporter, gain-of-signal activity can be used to understand cytotoxicity effects.
as §1

Measured: AC50

CCOC(=O)C(C#N)=C(c1ccccc1)c1ccccc1
inactive: CD69, CD69 (gene 969)
active: CD69, CD69 (gene 969) 27900 nM

CCCCCCC(CO)CCCC (stereo unspecified)
inactive: CD69, CD69 (gene 969)

COCCc1ccc(OCC(O)CNC(C)C)cc1 (stereo unspecified)
inactive: [1] | [2] | [3] | [4] | [5] | [6] | [7] | [8] | [9]

CN(C)CCOC(C)(c1ccccc1)c1ccccn1 (stereo unspecified)
inactive: [1] | [2] | [3] | [4] | [5] | [8] | [9]

Oc1c(Cl)cc(Cl)c(Cl)c1Cc1c(O)c(Cl)cc(Cl)c1Cl
active: [1] 272 nM | [2] 380 nM | [3] 566 nM | [4] 472 nM | [5] 168 nM | [6] 75.1 nM | [7] 264 nM | [8] 702 nM | [9] 295 nM

CC1(C)CCC[C@]2(C)[C@H]3CCO[C@]3(C)CC[C@@H]12
inactive: CD69, CD69 (gene 969)

O=CN1CCOCC1
inactive: CD69, CD69 (gene 969)

COCCOCCOCCO
inactive: [1] | [2] | [3] | [4] | [6] | [7] | [8] | [9]

C=CC(C)(O)CCC=C(C)C (stereo unspecified)
inactive: CD69, CD69 (gene 969)

CC(CN=Cc1ccccc1O)N=Cc1ccccc1O (stereo unspecified)
inactive: CD69, CD69 (gene 969)

O=C(Nc1ccc2c(O)c(N=Nc3ccc(N=Nc4ccc(S(=O)(=O)O)cc4)cc3)c(S(=O)(=O)O)cc2c1)c1ccccc1
inactive: CD69, CD69 (gene 969)
